# Assay outcomes as filed in PubChem.
# Hits are enriched below; roughly 2.9% of the tested compounds scored in any of these assays.
# Mtb BioA inh = blocks M. tuberculosis BioA enzyme activity; inhibition, % at 9.99 µM; purified M. tuberculosis BioA enzyme, plate reader; 360,000 compounds, 0.096% hits; in the data active means inhibition above about 40%
# Mtb hypoxia inh = inhibitors of hypoxia-regulated fluorescent reporter in Mycobacterium tuberculosis; AID 1159583; fluorescence inhibition, % (concentration not given with the values); 300,000 compounds, 0.1% hits; M. tuberculosis hypoxia-regulated fluorescent reporter, fluorescence; in the data active means fluorescence inhibition mostly above about 23%, no sharp cut-off; inactive means mostly below about 17%
# FadD28 FP inh = inhibitors of Mycobacterium tuberculosis FadD28 bisubstrate binding | FadD28 bisubstrate probe binding, fluorescence polarization | inhibition, % at 12.5 µM | 360,000 compounds, 0.22% hits | AID 588549; in the data active means inhibition above about 8.5%, passing the limit was not always enough
# GDH-TPI counter = inhibits GDH-TPI coupling enzymes, artifact for Mtb FBA screen; GDH-TPI coupled enzyme counterscreen, NADH absorbance; inhibition, % at 4.8 µM; 360,000 compounds, 1.2% hits; AID 588335; in the data active means inhibition above about 30%;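 further: 0% = DMSO wells and 100% = wells lacking the enzyme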
# Mtb FBA inh = inhibits M. tuberculosis FBA enzyme | inhibition, % at 1 µM | purified M. tuberculosis FBA, fluorescence read-out | P9WQA3 | AID 588726 | 360,000 compounds, 2.3% hits; in the data active means inhibition above about 27%;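 further: 0% = vehicle and 100% = reference inhibitor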
# Target sequence (P9WQA3 whole entry, looked up): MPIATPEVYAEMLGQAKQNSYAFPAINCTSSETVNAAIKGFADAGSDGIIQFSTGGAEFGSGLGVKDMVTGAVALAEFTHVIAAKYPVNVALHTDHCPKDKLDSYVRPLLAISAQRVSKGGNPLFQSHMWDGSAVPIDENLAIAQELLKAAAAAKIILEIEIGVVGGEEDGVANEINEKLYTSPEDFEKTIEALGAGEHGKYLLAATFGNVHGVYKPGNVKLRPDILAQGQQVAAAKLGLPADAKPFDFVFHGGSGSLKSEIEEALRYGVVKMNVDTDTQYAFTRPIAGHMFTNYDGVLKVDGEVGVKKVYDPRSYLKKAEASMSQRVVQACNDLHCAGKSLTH
# An asterisk follows results filed as active; x = not tested or not shown; + = active, no number.
SMILES,Mtb BioA inh,Mtb hypoxia inh,FadD28 FP inh,GDH-TPI counter,Mtb FBA inh
O=C(COC(=O)Cc1cccs1)NCC(=O)Nc1ccc(F)cc1,0,33*,-1,8,0
N[C@@H](Cc1cc(I)c(O)c(I)c1)C(=O)O,2,x,10*,23,1
CN1/C(=C/C(=O)COC(=O)C2COc3ccccc3O2)C(C)(C)c2ccccc21 (stereo not drawn),-2,6,0,32*,3
COc1ccc(-c2c[n+](CC(=O)c3ccccc3)c3n2CCCCC3)cc1,x,8,-1,5,1
Cc1cc(/C=C(\C#N)C(=O)Nc2ccccc2)c(C)n1-c1ccc2c(c1)OCO2,16,5,-3,18,0
CC(=O)c1ccc(Nc2nc(C)cc(C)n2)cc1,-3,-6,0,33*,0
Cc1nc(Nc2ccc(S(N)(=O)=O)cc2)sc1C(=O)Nc1ccccc1,x,-3,0,35*,0
N#C/C(=C(/O)c1cccs1)c1nc2ccccc2[nH]1,-7,5,0,39*,14
CC(=O)Nc1ccc2nc(-c3cccn3C)[nH]c2c1,0,x,-3,21,6
COC(=O)c1cccc(Cn2c(Cl)c(/C=N/NC(=O)c3ccco3)sc2=O)c1,x,x,0,35*,-2
COc1ccccc1NC(=S)NC(=O)c1ccc(-c2ccc(Cl)cc2)o1,-2,-8,-3,16,2
CSc1nc(SCC(=O)NCc2ccco2)c2c3c(sc2n1)COC(C)(C)C3,-2,9,-1,36*,18
Cc1occc(=O)c1OCc1c(F)cccc1Cl,x,1,-5,-8,-2
Cc1ccc(C2CC(c3ccco3)n3ncnc3N2)cc1 (stereo not drawn),0,x,-3,-5,1
COc1cc(C=NNC(=O)C2=NNC(=O)C2C)ccc1O (stereo not drawn),x,1,x,x,x
CC(=O)c1cnc(N(C)C)s1,-2,x,-1,38*,3
O=C(CSc1nc2ccc([N+](=O)[O-])cc2s1)NC1CCS(=O)(=O)C1 (stereo not drawn),x,-1,-2,10,1
Cc1cc(NC(=O)c2ccc3nccnc3c2)ccc1Br,0,-3,x,4,-3
O=c1c2c(nc(NCCO)n1CC1CCCCC1)-c1ccccc1CC21CCCC1,4,x,-3,12,43*
Cc1cc(=O)[nH]c(NN=Cc2ccc(-c3ccc([N+](=O)[O-])cc3)o2)n1,x,-2,x,x,x
CCCCCCSc1cccc(-c2nc3ccc(C)cn3c2NCc2ccccc2)c1,-3,17,-4,9,36*
COc1cc(/C=C2\SC(=O)N(Cc3ccc(Cl)cc3)C2=O)cc([N+](=O)[O-])c1O,x,-3,24*,-4,-3
NS(=O)(=O)c1ccc(NC(=O)COC(=O)/C(=C/c2cccs2)c2cccs2)cc1,-2,-3,-1,42*,-3
COc1ccc(OCC(=O)NC(=S)Nc2ccc(N3CCOCC3)c(Cl)c2)cc1,-1,38*,0,-2,-1
O=C1OC(c2ccc(Cl)cc2)=N/C1=C\N1CC2CC(C1)c1cccc(=O)n1C2 (stereo not drawn),x,5,0,60*,2
SMILES,Mtb BioA inh,Mtb hypoxia inh,FadD28 FP inh,GDH-TPI counter,Mtb FBA inh
COc1cc(/C=C(\C#N)C(N)=O)ccc1OCc1c(C)no[n+]1[O-],4,4,-5,31*,0
S=C(c1ccc(-c2ccc(Br)cc2)o1)N1CCOCC1,-1,0,-3,18,-3
Cc1ccn2c(C(=O)N/N=C\c3cccs3)c(C)nc2c1,14,x,-1,62*,0
Cc1cc(=O)[nH]c(NN=Cc2ccco2)n1,x,-2,x,x,x
CC1(C)CC(=O)C=C(Nc2ccc([N+](=O)[O-])cc2)C1,16,1,-1,47*,-3
Cc1ccc(CN2C(c3ccccc3)COCCS2(=O)=O)cc1 (stereo not drawn),x,-2,x,x,x
COc1cccc(C(=O)Nc2ccc3c(c2)OC[C@@H](C)N(C)C[C@@H](C)[C@@H](OC)CN(C)C3=O)c1,-3,x,x,x,x
CCOc1ccc(Nc2oc(-c3cccs3)nc2C#N)cc1,-1,3,-1,18,13
O=C(c1ccco1)c1cn(CC(=O)N2CCCCCC2)c2ccccc12,0,x,0,38*,-3
Cc1c(CC(=O)NCCCO)c(=O)oc2cc3c(cc12)CCC(C)(C)O3,-1,-7,-1,22,183*
COc1ccc(N2C(=O)NC(=O)/C(=C/c3ccc([N+](=O)[O-])s3)C2=O)cc1,3,1,35*,15,-1
COc1ccc(/C=C/C(=O)Nc2ccc(S(=O)(=O)Nc3onc(C)c3C)cc2)cc1OC,1,13,-2,37*,0
Cn1c2ccccc2c(=O)c2ccc(F)cc21,-1,0,-2,2,191*
CC(CCc1ccc2c(c1)OCO2)=NNC(=O)c1ccccc1,x,-1,x,x,x
COCCn1c(=O)[nH]c(=O)c2c(C(F)(F)F)cc(-c3cccs3)nc21,x,12,0,14,+
Cc1cccc(N2CCN(S(=O)(=O)c3c(C)noc3/C=C/N(C)C)CC2)c1C,x,3,-2,9,1
CC1(C)OC(=O)C(=CNc2cccc(O)c2)C(=O)O1,0,19,-3,35*,-1
Cc1ccc(N(CCC#N)C(=O)CCl)cc1C,0,38*,-4,-3,1
CCCC(NC(=O)COc1cc2c(c3oc(=O)c(C)c(C)c13)CCC(C)(C)O2)C(=O)O (stereo not drawn),0,-11,-3,17,+
O=C(c1ccc2nc(-c3ccco3)c(-c3ccco3)nc2c1)N1CCN(c2ccccc2)CC1,0,4,-3,11,0
CCCCc1cc(=O)oc2cc(OC(C)C(=O)NCCN3CCOCC3)ccc12 (stereo not drawn),-1,x,-1,10,13
COc1ccc(/C=C(/NC(=O)c2ccccc2)C(=O)N/N=C/c2sccc2C)cc1,x,x,0,52*,-1
CC1(C)CC(=O)C2=C(C1)c1c(ccc3ccccc13)NC2c1cc([N+](=O)[O-])cc([N+](=O)[O-])c1O (stereo not drawn),x,1,32*,9,-12
CCn1c(C)nc2cc(C(=O)N/N=C/c3ccc(OC)cc3)ccc21,x,x,-2,21,6
COC(=O)C1=C(C(=O)OC)C2c3ccccc3C1c1ccccc12,-1,4,0,6,1
SMILES,Mtb BioA inh,Mtb hypoxia inh,FadD28 FP inh,GDH-TPI counter,Mtb FBA inh
COc1ccc(S(=O)(=O)N(C)C[C@@H]2Oc3ccc(NC(=O)NC(C)C)cc3CC(=O)N([C@H](C)CO)C[C@H]2C)cc1,-1,x,x,x,x
O=C(C[C@H]1CC[C@@H]2[C@H](COC[C@H](O)CN2C(=O)Nc2cccc(F)c2)O1)NCCCN1CCOCC1,4,x,x,x,x
O=C(CN(c1ccc(F)cc1)S(=O)(=O)c1ccccc1)Nc1ccccc1C(=O)O,x,-5,-4,1,5
COc1ccc(OC)c(C(C(=O)NC2CCCCC2)N(C(=O)c2snc(C(N)=O)c2N)c2ccccc2OC)c1 (stereo not drawn),-1,x,-2,26,115*
COc1cc(OC)c(OC)cc1/C=N/NC(=O)c1cc(-c2cccn2C)n[nH]1,x,x,-3,38*,4
CCN(CC)c1ccc(/C=N/NC(=O)c2cccc(N3CCCC3=O)c2)cc1,x,x,2,31*,-1
